Common to all, as to test: HT-SELEX; 20 mM HEPES pH 7, 140 mM KCl, 5 mM NaCl, 1 mM K2HPO4, 2 mM MgSO4, 100 uM EGTA, ZnSO4, 0.1% Tween20; room temperature, 1 h; high values mean tight binding
What all share (conditions): protein: ivt; tags: eGFP (N-terminal); dsDNA, one strand shown

The target of test [1] is ZNF721 full-length (Homo sapiens, UniProt Q8TF20-2 1-923). The procedure, abridged:
(§1)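 Tagged transcription factor, expressed in HEK293 lysate or cell-free extract as a full-length protein or DNA-binding-domain fragment, was held on beads. It bound a randomized 40-base DNA library during 1 h at room temperature in low-stringency HEPES/KCl buffer with Tween20. Eluted DNA went through successive PCR cycles and Illumina sequencing of ~3 million 60 bp reads per sample. A higher relative k-mer count in the selected reads denotes tighter binding.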

Test [2] concerns the target ZNF721 DBD2 (Homo sapiens, UniProt Q8TF20-2 395-923). Put shortly: as §1
Test [3] concerns the target ZNF721 DBD1 (Homo sapiens, UniProt Q8TF20-2 29-461). The procedure, abridged:
as §1

Sequence of ZNF721 DBD2 (Q8TF20 383-911): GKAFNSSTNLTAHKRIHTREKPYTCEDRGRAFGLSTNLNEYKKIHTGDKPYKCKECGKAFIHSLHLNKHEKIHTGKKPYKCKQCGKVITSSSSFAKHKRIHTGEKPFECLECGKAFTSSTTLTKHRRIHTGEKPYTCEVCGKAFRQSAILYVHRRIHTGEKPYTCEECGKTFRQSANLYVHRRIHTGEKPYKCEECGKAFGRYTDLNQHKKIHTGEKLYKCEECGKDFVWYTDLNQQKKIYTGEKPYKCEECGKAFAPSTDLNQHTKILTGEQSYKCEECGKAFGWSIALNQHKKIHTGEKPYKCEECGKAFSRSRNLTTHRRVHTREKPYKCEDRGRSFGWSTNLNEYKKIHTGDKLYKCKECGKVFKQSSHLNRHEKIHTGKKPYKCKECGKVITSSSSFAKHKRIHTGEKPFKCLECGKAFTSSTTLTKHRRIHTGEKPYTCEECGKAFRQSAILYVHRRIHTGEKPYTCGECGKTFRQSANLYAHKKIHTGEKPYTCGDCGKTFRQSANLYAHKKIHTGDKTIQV
Sequence of ZNF721 full-length (Q8TF20 other isoform, or with tags, fused parts or gaps): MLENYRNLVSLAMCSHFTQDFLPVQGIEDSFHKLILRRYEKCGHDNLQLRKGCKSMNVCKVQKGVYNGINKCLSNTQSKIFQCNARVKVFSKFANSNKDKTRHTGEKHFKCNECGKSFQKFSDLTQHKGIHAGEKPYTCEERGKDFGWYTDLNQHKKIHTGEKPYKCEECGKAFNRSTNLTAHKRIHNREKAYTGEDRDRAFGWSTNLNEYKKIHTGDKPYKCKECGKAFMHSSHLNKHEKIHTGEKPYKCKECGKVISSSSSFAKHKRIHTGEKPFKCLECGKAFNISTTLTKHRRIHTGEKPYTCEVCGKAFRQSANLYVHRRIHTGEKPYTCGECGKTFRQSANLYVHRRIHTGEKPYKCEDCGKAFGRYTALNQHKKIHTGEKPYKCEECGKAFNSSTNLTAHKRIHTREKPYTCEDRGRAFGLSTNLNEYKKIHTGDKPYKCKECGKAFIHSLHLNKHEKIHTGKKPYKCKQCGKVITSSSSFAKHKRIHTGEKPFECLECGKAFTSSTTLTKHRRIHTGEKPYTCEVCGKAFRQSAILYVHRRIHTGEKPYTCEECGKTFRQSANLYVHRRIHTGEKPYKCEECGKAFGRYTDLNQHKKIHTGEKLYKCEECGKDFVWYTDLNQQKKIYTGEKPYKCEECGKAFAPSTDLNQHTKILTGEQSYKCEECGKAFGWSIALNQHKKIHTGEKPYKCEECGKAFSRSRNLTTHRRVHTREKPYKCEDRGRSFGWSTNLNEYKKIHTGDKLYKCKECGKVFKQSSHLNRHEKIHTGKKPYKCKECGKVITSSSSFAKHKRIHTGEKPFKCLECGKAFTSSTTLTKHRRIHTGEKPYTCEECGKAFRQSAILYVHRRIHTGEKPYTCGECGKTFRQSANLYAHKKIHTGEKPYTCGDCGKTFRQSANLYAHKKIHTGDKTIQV
Sequence of ZNF721 DBD1 (Q8TF20 17-449): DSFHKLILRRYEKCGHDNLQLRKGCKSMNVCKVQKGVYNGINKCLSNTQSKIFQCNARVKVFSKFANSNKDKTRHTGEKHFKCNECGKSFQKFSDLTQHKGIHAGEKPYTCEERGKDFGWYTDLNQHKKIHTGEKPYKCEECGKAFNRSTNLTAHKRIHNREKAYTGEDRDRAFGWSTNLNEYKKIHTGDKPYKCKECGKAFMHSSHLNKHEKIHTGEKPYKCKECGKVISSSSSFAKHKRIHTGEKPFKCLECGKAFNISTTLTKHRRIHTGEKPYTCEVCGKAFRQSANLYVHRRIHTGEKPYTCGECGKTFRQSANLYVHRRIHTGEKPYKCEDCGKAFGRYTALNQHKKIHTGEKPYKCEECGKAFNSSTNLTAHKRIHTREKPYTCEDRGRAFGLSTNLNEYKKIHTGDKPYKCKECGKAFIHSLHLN

For CACAAAACAG, the binding signal was found to be 0.147 relative 10-mer count in test [1] and 0.156 relative 10-mer count in test [2].

GAGACACTGC: the binding signal in test [1] stood at 0.113 relative 10-mer count; in test [2], 0.128 relative 10-mer count.

With AAGCAGTGTC, the binding signal worked out at 0.13 relative 10-mer count in test [1] and 0.151 relative 10-mer count in test [2].

On to CAGTGTCTCC, for which the binding signal in test [1] came to 0.213 relative 10-mer count; in test [2] it was 0.552 relative 10-mer count.

Consider AGCCCCACCC, for which the binding signal came out at 0.106 relative 10-mer count in test [1], 0.00312 relative 10-mer count in test [3] and 0.00959 relative 10-mer count in test [2].

For the sequence AAAAACAGGA, the binding signal turned out to be 0.104 relative 10-mer count in test [1] and 0.113 relative 10-mer count in test [2].

Turning to ACAAAGCAGT, the binding signal in test [1] turned out to be 0.146 relative 10-mer count; in test [2] it was 0.174 relative 10-mer count.

Consider CAGAAAACAG, for which the binding signal in test [1] came to 0.147 relative 10-mer count; in test [2], 0.264 relative 10-mer count.

As for AACAAAACAG, the binding signal worked out at 0.206 relative 10-mer count in test [1] and 0.223 relative 10-mer count in test [2].

For AAAAACTAGC, the figures for the binding signal in test [1] and in test [2] were 0.103 relative 10-mer count and 0.135 relative 10-mer count, respectively.

For CGCTGTTTTC, the binding signal is 0.221 relative 10-mer count in test [1] and 0.356 relative 10-mer count in test [2].

As for CTGTTTTTTA, the binding signal in test [1] came out at 0.204 relative 10-mer count; in test [2] it was 0.282 relative 10-mer count.

With AGCAGTGTTG, the values for the binding signal in test [1] and in test [2] were 0.13 relative 10-mer count and 0.223 relative 10-mer count, respectively.

As to ACAGTGTTGC, the figures for the binding signal in test [1] and in test [2] were 0.13 relative 10-mer count and 0.341 relative 10-mer count, respectively.

For the sequence CAGCGTTGCC, the figures for the binding signal in test [1] and in test [2] were 0.143 relative 10-mer count and 0.423 relative 10-mer count, respectively.

Turning to AACAGAGTAC, the binding signal in test [1] was 0.127 relative 10-mer count; in test [2], 0.166 relative 10-mer count.

With AAACAGTGTT, the binding signal in test [1] is 0.338 relative 10-mer count; in test [2], 0.546 relative 10-mer count.

For the sequence CAAAGCAGCG, the binding signal in test [1] was determined as 0.114 relative 10-mer count; in test [2] it was 0.158 relative 10-mer count.

Take CGCTGTTTTA: the binding signal in test [1] was found to be 0.126 relative 10-mer count; in test [2], 0.174 relative 10-mer count.

As for AGAGTACCCA, the binding signal in test [1] is 0.112 relative 10-mer count; in test [2], 0.123 relative 10-mer count.

Take AAAGCAGTGT: the binding signal was determined as 0.513 relative 10-mer count in test [1] and 0.632 relative 10-mer count in test [2].

As for AAAAGAACAG, the binding signal stood at 0.113 relative 10-mer count in test [1] and 0.0777 relative 10-mer count in test [2].

Consider AAAACAGCGT, for which the results for the binding signal in test [1] and in test [2] were 0.759 relative 10-mer count and 0.975 relative 10-mer count, respectively.

As for AAAACAGCCC, the binding signal turned out to be 0.152 relative 10-mer count in test [1] and 0.156 relative 10-mer count in test [2].

Take AAAAACAGGG: the binding signal in test [1] worked out at 0.283 relative 10-mer count; in test [2] it was 0.337 relative 10-mer count.

As for CAGGGTATCC, the binding signal in test [1] is 0.221 relative 10-mer count; in test [2], 0.431 relative 10-mer count.

As for AAAACAGCAT, the binding signal was 0.921 relative 10-mer count in test [1] and 1 relative 10-mer count in test [2].

Take AAAACAGCGC: the binding signal amounted to 0.17 relative 10-mer count in test [1] and 0.225 relative 10-mer count in test [2].

In the case of AAAACAGTGT, the binding signal in test [1] was 0.495 relative 10-mer count; in test [2] it was 0.712 relative 10-mer count.

For AAACAGCGTT, the results for the binding signal in test [1] and in test [2] were 0.388 relative 10-mer count and 0.648 relative 10-mer count, respectively.

In the case of ACAGCGTATC, the binding signal is 0.232 relative 10-mer count in test [1] and 0.371 relative 10-mer count in test [2].

On to AACGCTGCTT, for which the binding signal in test [1] was found to be 0.207 relative 10-mer count; in test [2] it was 0.327 relative 10-mer count.

On to CAAAGCAGCA, for which the values for the binding signal in test [1] and in test [2] were 0.112 relative 10-mer count and 0.132 relative 10-mer count, respectively.

Take AACAGCGTCT: the binding signal in test [1] amounted to 0.203 relative 10-mer count; in test [2], 0.347 relative 10-mer count.

In the case of CGAAAAACAG, the binding signal came to 0.174 relative 10-mer count in test [1] and 0.222 relative 10-mer count in test [2].

AAACAGCATA: the binding signal in test [1] came out at 0.56 relative 10-mer count; in test [2], 0.657 relative 10-mer count.

Turning to CCCTGTTTTC, the figures for the binding signal in test [1] and in test [2] were 0.162 relative 10-mer count and 0.186 relative 10-mer count, respectively.

With AAAACAGAGT, the binding signal in test [1] was found to be 0.236 relative 10-mer count; in test [2] it was 0.279 relative 10-mer count.

AAACACTGTT: the binding signal stood at 0.135 relative 10-mer count in test [1] and 0.266 relative 10-mer count in test [2].

On to AACAAAGCAG, for which the binding signal was determined as 0.243 relative 10-mer count in test [1] and 0.29 relative 10-mer count in test [2].

For AACAGCGTAC, the binding signal in test [1] was found to be 0.19 relative 10-mer count; in test [2], 0.275 relative 10-mer count.

Regarding CAGGGTTGCC, the binding signal in test [1] stood at 0.155 relative 10-mer count; in test [2] it was 0.49 relative 10-mer count.

Regarding ACTGTTTTTC, the binding signal is 0.135 relative 10-mer count in test [1] and 0.17 relative 10-mer count in test [2].

Turning to ACAAAACAGC, the binding signal came out at 0.249 relative 10-mer count in test [1] and 0.272 relative 10-mer count in test [2].

For ACAGTGTTTC, the binding signal in test [1] came to 0.14 relative 10-mer count; in test [2] it was 0.272 relative 10-mer count.

As for AAAAACAGCA, the binding signal in test [1] is 0.778 relative 10-mer count; in test [2], 0.785 relative 10-mer count.

As to AAAACAGTGC, the binding signal in test [1] stood at 0.121 relative 10-mer count; in test [2], 0.195 relative 10-mer count.

Turning to ATGCTGTTTC, the binding signal in test [1] is 0.143 relative 10-mer count; in test [2], 0.178 relative 10-mer count.

For AAAAAACAGT, the binding signal amounted to 0.466 relative 10-mer count in test [1] and 0.516 relative 10-mer count in test [2].

In the case of ACAGCATGAC, the binding signal came to 0.209 relative 10-mer count in test [1] and 0.295 relative 10-mer count in test [2].

Take AAAAAACAGC: the binding signal in test [1] amounted to 1 relative 10-mer count; in test [2], 0.902 relative 10-mer count.

With AAAACAGGGT, the binding signal in test [1] worked out at 0.391 relative 10-mer count; in test [2] it was 0.506 relative 10-mer count.

As to AAACAGTGTC, the binding signal stood at 0.116 relative 10-mer count in test [1] and 0.209 relative 10-mer count in test [2].

With AAAGGAACAG, the values for the binding signal in test [1] and in test [2] were 0.113 relative 10-mer count and 0.0545 relative 10-mer count, respectively.

In the case of CAGCATATCC, the figures for the binding signal in test [1] and in test [2] were 0.162 relative 10-mer count and 0.216 relative 10-mer count, respectively.

Regarding CAGCATGACC, the binding signal in test [1] was 0.229 relative 10-mer count; in test [2], 0.437 relative 10-mer count.

Consider CACTGTTTTC, for which the results for the binding signal in test [1] and in test [2] were 0.15 relative 10-mer count and 0.248 relative 10-mer count, respectively.

On to AAAACAGCGG, for which the results for the binding signal in test [1] and in test [2] were 0.134 relative 10-mer count and 0.189 relative 10-mer count, respectively.

AAGCAGCGTC: the figures for the binding signal in test [1] and in test [2] were 0.112 relative 10-mer count and 0.133 relative 10-mer count, respectively.

Regarding AAAAGCAGTG, the binding signal came to 0.383 relative 10-mer count in test [1] and 0.397 relative 10-mer count in test [2].

As for AAACAGCAGC, the binding signal stood at 0.122 relative 10-mer count in test [1] and 0.135 relative 10-mer count in test [2].

Regarding AACAGCGTAT, the binding signal in test [1] is 0.225 relative 10-mer count; in test [2], 0.366 relative 10-mer count.

Turning to AAACAGCATC, the binding signal was found to be 0.208 relative 10-mer count in test [1] and 0.21 relative 10-mer count in test [2].

With ACAGCATATC, the binding signal in test [1] amounted to 0.126 relative 10-mer count; in test [2], 0.174 relative 10-mer count.

As for CAGCGTTTCC, the binding signal in test [1] worked out at 0.342 relative 10-mer count; in test [2], 0.861 relative 10-mer count.

For the sequence TAAAACAGCA, the binding signal is 0.152 relative 10-mer count in test [1] and 0.177 relative 10-mer count in test [2].

Regarding AAACAGCATT, the binding signal in test [1] was 0.17 relative 10-mer count; in test [2], 0.254 relative 10-mer count.

Consider GAAACGCTGC, for which the binding signal in test [1] came out at 0.102 relative 10-mer count; in test [2], 0.169 relative 10-mer count.

Regarding GAAACACTGC, the results for the binding signal in test [1] and in test [2] were 0.118 relative 10-mer count and 0.188 relative 10-mer count, respectively.

As for AACAGCATAC, the binding signal in test [1] stood at 0.51 relative 10-mer count; in test [2], 0.709 relative 10-mer count.

As for AAAAGCAGCG, the binding signal is 0.276 relative 10-mer count in test [1] and 0.326 relative 10-mer count in test [2].

As for AGAAAACAGC, the results for the binding signal in test [1] and in test [2] were 0.251 relative 10-mer count and 0.322 relative 10-mer count, respectively.

As for CAGTGTTTCC, the values for the binding signal in test [1] and in test [2] were 0.252 relative 10-mer count and 0.641 relative 10-mer count, respectively.

For AAACAGCACT, the binding signal in test [1] came out at 0.14 relative 10-mer count; in test [2], 0.201 relative 10-mer count.

Consider AAACAGAGTA, for which the binding signal in test [1] came to 0.198 relative 10-mer count; in test [2], 0.22 relative 10-mer count.

On to ACAAAAACAG, for which the binding signal in test [1] is 0.13 relative 10-mer count; in test [2], 0.173 relative 10-mer count.

Turning to AAAACAGGGG, the binding signal in test [1] is 0.112 relative 10-mer count; in test [2], 0.145 relative 10-mer count.

Consider ACAGGGTATC, for which the binding signal in test [1] is 0.137 relative 10-mer count; in test [2] it was 0.2 relative 10-mer count.

On to AAAAAACAGG, for which the binding signal in test [1] was 0.278 relative 10-mer count; in test [2], 0.289 relative 10-mer count.

Regarding CAAAAACAGC, the binding signal in test [1] stood at 0.163 relative 10-mer count; in test [2], 0.251 relative 10-mer count.

On to AAACGCTGTT, for which the values for the binding signal in test [1] and in test [2] were 0.236 relative 10-mer count and 0.44 relative 10-mer count, respectively.

Turning to CAAAACAGCG, the binding signal in test [1] came to 0.142 relative 10-mer count; in test [2] it was 0.176 relative 10-mer count.

Regarding ATAAAACAGC, the figures for the binding signal in test [1] and in test [2] were 0.158 relative 10-mer count and 0.214 relative 10-mer count, respectively.

As for AAACACTGCT, the binding signal in test [1] came out at 0.109 relative 10-mer count; in test [2], 0.18 relative 10-mer count.

Turning to AAAAACAGAA, the binding signal in test [1] was 0.108 relative 10-mer count; in test [2] it was 0.0718 relative 10-mer count.

As for CAGTGTATCC, the binding signal in test [1] was 0.208 relative 10-mer count; in test [2], 0.401 relative 10-mer count.

Regarding AAAACAGGAT, the binding signal in test [1] came to 0.12 relative 10-mer count; in test [2], 0.133 relative 10-mer count.
